From article PMC4336329 (PLoS ONE, 2015)
The campaign covered roughly 310,000 compounds. About 2,200 (0.71%) showed an effect of 50% or more. The effect is printed as a negative number. What follows is part of a selection rich in strong results, with near analogues and random picks from the rest.

target: human ether-à-go-go-related gene (hERG) potassium channel (human, UniProt Q12809); assay: primary screen, population patch clamp on CHO cells stably expressing hERG; higher = less effect of the substance
Sequence (Q12809 whole entry, looked up): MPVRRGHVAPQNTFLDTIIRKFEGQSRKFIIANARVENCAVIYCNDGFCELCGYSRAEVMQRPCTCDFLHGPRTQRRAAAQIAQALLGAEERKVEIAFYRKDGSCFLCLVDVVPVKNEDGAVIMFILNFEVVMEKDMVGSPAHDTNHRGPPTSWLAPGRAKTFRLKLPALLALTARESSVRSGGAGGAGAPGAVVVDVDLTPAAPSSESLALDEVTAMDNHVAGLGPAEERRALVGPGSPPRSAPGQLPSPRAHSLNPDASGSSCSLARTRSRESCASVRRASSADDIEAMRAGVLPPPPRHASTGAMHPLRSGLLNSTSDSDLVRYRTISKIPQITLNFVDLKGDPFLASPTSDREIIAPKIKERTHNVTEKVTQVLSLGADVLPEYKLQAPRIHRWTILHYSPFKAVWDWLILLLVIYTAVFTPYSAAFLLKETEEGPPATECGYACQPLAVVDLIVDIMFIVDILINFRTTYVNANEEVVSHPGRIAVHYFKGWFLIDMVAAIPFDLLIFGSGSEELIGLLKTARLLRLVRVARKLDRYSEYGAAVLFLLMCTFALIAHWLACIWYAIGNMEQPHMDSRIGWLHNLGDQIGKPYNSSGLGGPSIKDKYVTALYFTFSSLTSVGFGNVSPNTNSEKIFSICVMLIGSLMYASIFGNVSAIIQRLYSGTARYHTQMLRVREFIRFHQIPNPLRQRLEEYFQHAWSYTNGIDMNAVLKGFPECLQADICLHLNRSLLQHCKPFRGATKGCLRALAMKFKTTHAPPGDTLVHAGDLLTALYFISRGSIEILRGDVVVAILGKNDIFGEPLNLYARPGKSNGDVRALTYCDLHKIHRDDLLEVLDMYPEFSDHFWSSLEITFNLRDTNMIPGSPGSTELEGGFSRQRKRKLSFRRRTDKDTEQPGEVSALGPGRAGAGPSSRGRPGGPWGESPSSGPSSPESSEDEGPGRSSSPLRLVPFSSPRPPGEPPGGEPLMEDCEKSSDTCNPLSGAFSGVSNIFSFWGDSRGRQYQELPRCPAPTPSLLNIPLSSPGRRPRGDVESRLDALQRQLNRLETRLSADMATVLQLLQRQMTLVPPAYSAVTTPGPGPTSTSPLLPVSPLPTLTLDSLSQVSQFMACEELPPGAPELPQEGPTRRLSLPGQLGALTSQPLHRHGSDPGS

Row | Structure (SMILES) | hERG current change (%, negative = inhibition) at 1uM
1 | CCC(=O)N1CCN(c2ccc(NC(=O)COc3ccc(CC)cc3)cc2)CC1 | 10.9%
2 | c1csc(Cn2nnnc2CN2CCN(c3nc4ccccc4s3)CC2)c1 | -7.1%
3 | OCC1(Cc2ccccc2C(F)(F)F)CCN(Cc2ccccc2)CC1 | 3.01%
4 | CN(Cc1ccccc1)C(=O)CN1C(=O)NC(C)(c2ccc(Cl)cc2)C1=O (stereo not shown) | 12.8%
5 | COc1ccc(OC)c(NC(=O)C2CCCN(S(=O)(=O)c3ccc(-n4cnnn4)cc3)C2)c1 (stereo not shown) | 5.12%
6 | CCc1ccc2[nH]c(=O)c(CN(CCN(CC)CC)C(=O)NC3CCCCC3)cc2c1 | -51.5%
7 | COC(=O)c1cc2ccsc2n1CC(=O)Nc1ccc(N(C)C)cc1 | 5.25%
8 | O=C(NCCN1CCOCC1)/C(=C/c1ccc(Cl)cc1)NC(=O)c1ccccc1 | -83.1%
9 | COc1ccc(NC(=O)Cn2nnc(-c3ccccc3F)n2)cc1 | 8.09%
10 | O=C(Nc1cccc(Cl)c1N1CCCC1)c1ccco1 | 16.2%
11 | COC(=O)[C@@H]1C[C@]2(OC(=O)c3ccccc3)C=CC(=O)C[C@@H]2N1C(=O)OCc1ccccc1 | 11.9%
12 | O=C(C[n+]1cccc(NC(=O)c2ccccc2)c1)c1cccc([N+](=O)[O-])c1.[Br-] | -39.6%
13 | CC(=O)N1CCN(c2ccc(NC(=O)c3ccc(Cl)c([N+](=O)[O-])c3)cc2)CC1 | 5.32%
14 | Cc1nnsc1C(=O)N1CCCC(C(=O)c2ccc(C(F)(F)F)cc2)C1 (stereo not shown) | 3.88%
15 | Cc1ccc(S(=O)(=O)NCCC(=O)NNC(=O)c2ccccc2O)cc1C | -9.68%
16 | Cc1ccc(C)c(-n2c(-c3cccnc3)n[nH]c2=S)c1 | 18.2%
17 | COc1ccccc1C(=O)Nc1ccon1 | -0.0061%
18 | CCOc1ccc(CN2CCN(Cc3cc4c(cc3Cl)OCO4)CC2CCO)cc1 (stereo not shown) | -62.9%
19 | Cc1ccc(CN2CCC(c3nc4ccc(Cl)cc4[nH]3)CC2)cc1 | -91.8%
20 | O=C1N(C2CCCC2)C[C@@H]2C[C@@H](c3cccn3-c3ccccn3)N3CCC[C@@]123 | -28.9%
21 | Cl.OC(COCc1ccc(Cl)cc1)CN1CCCCC1 (stereo not shown) | 0.152%
22 | COCc1cc(=O)[nH]c(Nc2nc(C)c3ccccc3n2)n1 | 6.35%

Row | Structure (SMILES) | hERG current change (%, negative = inhibition) at 1uM
23 | CCOc1ccc(N=C2NC(=O)CS2)cc1 | 11.1%
24 | O=C(CSc1nnc(-c2ccccc2Br)o1)Nc1cccc2ccccc12 | 3.82%
25 | CCOCCCn1c(SCC(=O)NCc2ccco2)nc2c(sc3ccccc32)c1=O | 3.64%
26 | CCC(CC)c1nnc(NC(=O)C23CC4CC(CC(NC(C)=O)(C4)C2)C3)s1 | 0.699%
27 | Nc1c(Cl)cc(C(=O)c2c3ccc(C(F)(F)F)cc3[n+]([O-])n2CCC[NH3+])cc1Cl.[Cl-] | -37.3%
28 | Cc1nc(N)nc(SCc2ccc([N+](=O)[O-])cc2)c1N | -70.8%
29 | CN1/C(=C\C=O)C(C)(C)c2ccccc21 | 3.65%
30 | COc1ccccc1NS(=O)(=O)c1cc(NC(=O)C(C)(C)C)ccc1N1CCOCC1 | -4.51%
31 | CCCCNC(=O)CCc1nc2cccnc2n1Cc1ccccc1 | -34.7%
32 | CCCCN1C2CCCC1CC(NC(=O)c1cccc(Cl)c1)C2 (stereo not shown) | -63%
33 | CCOCCCN(C)C1CCN(C(=O)c2oc3ccccc3c2NC(=O)c2ccc(F)cc2)CC1 | -85.6%
34 | O=C(Nc1ccccc1N1CCN(C(=O)c2ccc(Cl)cc2)CC1)c1cccc(F)c1 | -81.2%
35 | COc1ccccc1C(=O)NC1CCN(C(=O)Nc2ccc(C)cc2)CC1 | 10.5%
36 | O=C(Nc1ccc2c(c1)C(=O)OC2)c1ccc(Cl)cc1Cl | 3.09%
37 | CCOCCCNC(=O)c1cn(C)c(=O)c2cc(OC)c(OC)cc12 | 9.51%
38 | Cc1cc(NC(=O)Cn2nc([N+](=O)[O-])c(Br)c2C)no1 | 15.4%
39 | CN(CCc1ccccn1)Cc1ccc(Cl)cc1 | -24.6%
40 | CC(C)(C)c1ccc(S(=O)(=O)N2CCC(c3nc4ccc(Cl)cc4[nH]3)CC2)cc1 | 7.6%
41 | COc1ccc(OC)c(NC(=O)C2CCN(c3cc(-c4ccccc4)nc4ncnn34)CC2)c1 | -2.67%
42 | COc1cccc(-c2nnc(-c3ccco3)o2)c1 | 14.6%
43 | CCOC(=O)CNc1c(-c2ccc(OC)cc2)nc2ccc(Cl)cn12 | -68.4%
